Hit rate of the full screen: of about 260,000 compounds, about 1,500 (0.58%) were called active. Another 5% or so got no clear call; they are omitted.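 The calls were made as follows: active = inhibition above a set limit at one or more doses, reproduced on every date tested; inconclusive = results disagree between test dates, or hit never tested in dose response; inactive = the rest.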 These entries were drawn from the full list. Potency and affinity values are given separately.
Target: Virion infectivity factor (Human immunodeficiency virus type 1 group M subtype B (isolate BH10)) + Virion infectivity factor (Human immunodeficiency virus type 1 group M subtype B (isolate BRU/LAI)) + Virion infectivity factor (Human immunodeficiency virus type 1 group M subtype B (isolate PCV12)) + Virion infectivity factor (Human immunodeficiency virus type 1 group M subtype B (isolate HXB2)) + DNA dC->dU-editing enzyme APOBEC-3G (Homo sapiens) (UniProt P69720+P69721+P69722+P69723+Q9HC16)
Assay: inhibitors of Vif binding to APOBEC3G peptide, primary screen, biochemical, TR-FRET, GST-Vif 1-94, biotin-A3G peptide, dose response retest (AID 1117319);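 also: Vif residues 1-94 fused to GST binding biotinylated APOBEC3G peptide 110-148; 0% = full assay without inhibitor and 100% = GST in place of GST-Vif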
Conditions: stronger effect = higher value

inhibition, inactive:
Cc1ccnc(NC(=O)c2cccc(S(=O)(=O)NCc3ccccc3)c2)c1 -2.28%
COc1cccc(-n2nnc3c(=O)n(Cc4ccc(Br)cc4)cnc32)c1 -0.95%
O=C(OCC(=O)c1cccs1)c1ccc(NC(=O)c2ccco2)cc1 13.8%
CCCC[N+](C)(C)CCC(=O)NC(C)(C)CS(=O)(=O)[O-] 17.8%
CC1(NC(=O)CC[N+](C)(C)CCO)CS(=O)(=O)CC1S(=O)(=O)[O-] (stereo not drawn) 11.7%
CC(=O)Nc1ccc(/C(C)=N/NS(=O)(=O)c2ccccc2)cc1 -13.2%
Cc1ccc(CN2CCSc3ccc(C(=O)NCc4ccco4)cc32)cc1 -7.52%
CN1C(=O)C(=C2CCCCCC2)SC1=S 4.5%
O=C1NC(=S)SC1=C1CCCCCC1 16.7%
O=C(Cn1ncc2c(=O)oc3ccccc3c21)NCCc1ccsc1 -2.92%
COC(=O)[C@@]1(C)[C@H]2C(=O)N(Cc3ccccc3)C(=O)[C@H]2[C@H]2CN(C)C(=NC3CCCCC3)N21 -5.32%
COCCn1c(SCC(=O)Nc2sccc2C(N)=O)nnc1-c1ccncc1 -0.42%
O=C(O)c1cnn2c(C(F)(F)F)cc(-c3ccco3)nc12 23%
CCOC(=O)c1cnn2c(C(F)(F)F)cc(-c3ccco3)nc12 17%
CC(=O)c1cn(N(C)c2ncc(C(F)(F)F)cc2Cl)c(=O)[nH]c1=O -1.96%
CCOc1ccccc1C(=O)NCC(=O)NNC(=O)c1cccc(S(=O)(=O)Nc2ccc(OC)cc2)c1 -2.98%
CC(C)C(=O)Nc1cccc(C(=O)N2CCCCC2C)c1 (stereo not drawn) 12.2%
O=C(Nc1ccccc1)N1CCCC2CCCCC21 (stereo not drawn) 7.94%
CCC(C)N1CCN(S(=O)(=O)c2ccc(NC(C)=O)cc2)CC1 (stereo not drawn) -5.24%
Cn1c(=O)c2c(nc(CN3CCN(C(=O)c4ccco4)CC3)n2Cc2ccc(Cl)cc2)n(C)c1=O -6.63%
O=C(COc1ccccc1)N1CCN(S(=O)(=O)c2ccc(Cl)cc2)CC1 11.7%
COc1ccc(OCC(=O)N2CCN(S(=O)(=O)c3ccc(Cl)cc3)CC2)cc1 0.42%
Cn1c(N)c(C(=O)COC(=O)Cc2ccc(Cl)cc2)c(=O)n(C)c1=O 0.17%
CCS(=O)(=O)c1ccc2c(c1)N(S(C)(=O)=O)CC(C(=O)NN)O2 (stereo not drawn) -7.03%
Cc1ccc2nc(SCC(=O)N3CCN(c4ccccc4)CC3)[nH]c2c1 -0.39%
O=C(CCN1C(=O)c2cccc([N+](=O)[O-])c2C1=O)Nc1nccs1 -4.6%
O=[N+]([O-])c1ccc(N2CCN(c3ccccc3O)CC2)c(Cl)c1 -0.29%
NC(=O)C1CCN(c2ccc([N+](=O)[O-])cc2Cl)CC1 12.1%
N#Cc1csc(CCNC(=O)c2ccccc2)n1 -7.18%
Nn1c(SCc2ccccc2)nnc1-c1ccco1 2.72%
Nc1cc(N)nc(SCc2ccccc2Cl)n1 0.21%
CSc1nnc(-c2ccco2)n1-c1ccccc1 5.76%
CSc1ccc(-c2ccco2)nn1 11.8%
c1ccc(CSc2n[nH]c(-c3ccco3)n2)cc1 28.1%
Clc1ccccc1CSc1ncccn1 -2.52%
CCC(C)[C@H]1CNC(=S)N1CCC12CC3CC(CC(C3)C1)C2 (stereo partly drawn) 28.7%
Cc1ccc(N(CC(=O)NCc2ccc3c(c2)OCO3)S(=O)(=O)c2c(C)noc2C)cc1 1.33%
CCc1ccc(-c2nc(CS(=O)CC(=O)NCCN3CCCCCC3)c(C)o2)cc1 (stereo not drawn) -8.11%
CC1CN(C(c2cccs2)c2sc3ncnn3c2O)CC(C)O1 (stereo not drawn) -3.12%
O=S(=O)(/N=C(/Nc1cccc2ccccc12)c1ccccc1)c1ccc(Br)cc1 3.03%
CCOC(=O)N1CCC(N2CCN(S(=O)(=O)c3ccc(C)cc3)CC2)CC1 3.57%
CCCCC(=O)Nc1ccc(Br)cn1 -2.24%
CCCCCCC(=O)Nc1ccc(Br)cn1 22.8%
C/C(=N/NC(=O)c1ccccc1)c1ccc(NC(=O)C(F)(F)F)cc1 1.31%
Cc1ccc(OCC(O)CNCc2ccc(F)cc2)cc1 (stereo not drawn) 4.08%
O=C(Nc1ccc(CN2CCCCC2)cc1)c1cccc(F)c1 -2.63%
COc1ccc(C(=O)CSc2nc3ccccc3n2CC(=O)c2ccccc2)cc1 2.41%
O=C(CSc1nc2ccccc2n1CCc1ccccc1)NC1CC1 16.5%
CC(=O)Nc1ccc(NC(=O)[C@@H](NC(=O)c2ccccc2F)C(C)C)cc1 2.31%
CCC(C)[C@H](NC(=O)Nc1ccccc1F)C(=O)OC (stereo partly drawn) 85.4%
COc1ccc(NC(=O)Nc2cccs2)cn1 9.16%
Cc1cc(F)ccc1S(=O)(=O)Nc1ccccc1C(=O)Nc1ccccc1-c1nc2ccccc2[nH]1 16.7%
Cc1cc(F)ccc1S(=O)(=O)Nc1ccccc1C(=O)Nc1ncn[nH]1 -4.68%
COc1ccccc1NC(=O)C(C)OC(=O)CN1C(=O)C2CC=CCC2C1=O (stereo not drawn) -6.25%
COc1ccc(CCN2CC(C(=O)N(C)CCn3nc(C)cc3C)CCC2=O)cc1 (stereo not drawn) 6.02%
Cc1ccc(-c2ccccc2)n1-c1ccc(C(=O)O)cc1 -4.6%
Cc1ccc(C)n1-c1cccc(C(=O)Nc2ccccc2)c1 18.2%
Cc1cc(N)ccc1-n1c(C)ccc1C 15.6%
Cc1cc(C)n(Cc2ccc(C(=O)O)cc2)n1 -1.33%
CCc1ccc(C(=O)O)cc1 0.16%
Cc1ccc(-c2ccccc2)n1-c1cccc(C(=O)O)c1 0.87%
Cc1cc(C(=O)O)ccc1-n1c(C)cc(C=C2C(=O)c3ccccc3C2=O)c1C -10.7%
Cc1ccc(C)n1-c1ccc(C(=O)NN)cc1 -3.66%

Source: PubChem BioAssay AID1117319 (Southern Research Institute, 2015)
